PubChem BioAssay AID1159580 (chemical genetic matrix, 2015)
“And” between values parts separate entries of the source, which are not always exact repeats. Equal entries are not always repeated. Among all 5,500 compounds or so, about 2,000 (36%) were called active. Roughly 18% stayed inconclusive and do not appear here. Cut-off read from the data, not from the text of the source: active = normalized growth mostly below about 0.91 (no sharp cut-off); inconclusive = no clear call, values can overlap the other calls; inactive = mostly above about 0.92. The list shows a part of the results. Some compounds were tested as several samples or in several runs, with calls that do not always agree.

Assay: chemical genetic growth profiling, strain panel (AID 1159580);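 note: tested at 20 µM; growth read once vehicle control cultures reached saturation at 30 °C; 1 = growth at the plate median or of vehicle wells; lower values mean less growth of the strain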
Settings: S. cerevisiae deletion strains, growth OD
[1] = locus YCL061C, strain MRC1, stronger effect = lower value
[2] = locus YHR030C, strain SLT2, stronger effect = lower value
[3] = locus YJL187C, strain SWE1, stronger effect = lower value

Measured: normalized growth

NCCOB(c1ccccc1)c1ccccc1
inactive: locus YAL021C, strain ccr4, stronger effect = lower value 0.936 and 0.969 | locus YBR023C, strain chs3, stronger effect = lower value 0.925 and 0.92 | locus YBR171W, strain sec66, stronger effect = lower value 0.968 and 0.998 | locus YBR231C, strain swc5, stronger effect = lower value 1.03 and 1 | locus YCL016C, strain dcc1, stronger effect = lower value 1.01 and 0.977 | locus YDL005C, strain med2, stronger effect = lower value 1 and 1.03 | locus YDL040C, strain nat1, stronger effect = lower value 1.01 and 1.02 | locus YDR069C, strain doa4, stronger effect = lower value 1.02 and 1.01 | locus YDR137W, strain rgp1, stronger effect = lower value 0.997 and 0.987 | locus YDR159W, strain sac3, stronger effect = lower value 1.03 and 1.06 | locus YDR195W, strain ref2 1.11 and 1.07 | locus YDR297W, strain sur2, stronger effect = lower value 1.01 and 0.979 | locus YDR335W, strain msn5, stronger effect = lower value 1 and 0.991 | locus YEL003W, strain gim4, stronger effect = lower value 1.02 and 0.999 | locus YEL037C, strain rad23, stronger effect = lower value 1.01 | locus YEL061C, strain CIN8 (second series), stronger effect = lower value 1.01 | locus YER016W, strain bim1, stronger effect = lower value 1.02 | locus YER111C, strain swi4, stronger effect = lower value 1.02 and 1.01 | locus YGL167C, strain pmr1, stronger effect = lower value 1.04 and 1.05 | locus YGL173C, strain kem1, stronger effect = lower value 0.927 and 0.93 | locus YHR142W, strain chs7, stronger effect = lower value 0.882 and 0.977 | locus YJL129C, strain trk1, stronger effect = lower value 0.965 and 0.979 | locus YLL001W, strain dnm1, stronger effect = lower value 0.995 and 0.946 | locus YLR320W, strain mms22, stronger effect = lower value 0.973 and 1 | locus YLR384C, strain iki3, stronger effect = lower value 1.02 | locus YML120C, strain ndi1, stronger effect = lower value 0.961 and 0.993 | locus YMR205C, strain PFK2, stronger effect = lower value 0.937 and 0.943 | locus YNL322C, strain KRE1 (second series), stronger effect = lower value 1.04 and 1.03 | locus YOR001W, strain rrp6, stronger effect = lower value 0.947 and 1 | locus YOR080W, strain dia2, stronger effect = lower value 1.02 | locus YOR270C, strain vph1, stronger effect = lower value 0.934 and 0.992 | locus YOR290C, strain snf2, stronger effect = lower value 0.895 and 0.926 | locus YPL078C, strain atp4, stronger effect = lower value 0.967 and 0.972 | locus YPL240C, strain hsp82, stronger effect = lower value 1.02 and 0.932
0.879 (active) and 0.913 (inactive): locus YCL011C, strain gbp2, stronger effect = lower value
0.836 (active) and 0.998 (inactive): locus YLL026W, stronger effect = lower value
0.694 (active) and 0.939 (inactive): locus YLR027C, strain aat2, stronger effect = lower value
0.892 (active) and 0.987 (inactive): locus YAL030W, strain snc1, stronger effect = lower value
0.923 (inactive) and 0.845 (active): locus YLR262C, strain YPT6 (second series), stronger effect = lower value
0.815 (active) and 0.926 (inactive): locus YER155C, strain BEM2 (second series), stronger effect = lower value
0.891 (inactive) and 0.792 (active): locus YPL106C, strain sse1, stronger effect = lower value
0.887 (active) and 0.923 (inactive): locus YJL095W, strain BCK1 (second series), stronger effect = lower value
active: locus YAL026C, strain drs2, stronger effect = lower value 0.153 and 0.218 | locus YBL061C, strain skt5, stronger effect = lower value 0.578 and 0.786 | locus YBR009C, strain hhf1, stronger effect = lower value 0.758 and 0.788 | locus YBR279W, strain paf1, stronger effect = lower value 0.46 and 0.808 | [1] 0.827 and 0.759 | locus YCL069W, strain vba3, stronger effect = lower value 0.437 and 0.312 | locus YCR088W, strain abp1, stronger effect = lower value 0.604 and 0.524 | locus YDR001C, strain nth1, stronger effect = lower value 0.651 and 0.789 | locus YDR334W, strain swr1, stronger effect = lower value 0.472 and 0.793 | locus YDR392W, strain spt3, stronger effect = lower value 0.423 and 0.451 | locus YER015W, strain faa2, stronger effect = lower value 0.528 and 0.733 | locus YFR010W, strain ubp6, stronger effect = lower value 0.351 and 0.387 | locus YGL227W, strain vid30, stronger effect = lower value 0.602 and 0.427 | locus YGL240W, strain doc1, stronger effect = lower value 0.822 and 0.865 | locus YGL253W, strain hxk2, stronger effect = lower value 0.468 and 0.384 | locus YHR013C, strain ard1, stronger effect = lower value 0.432 and 0.49 | locus YHR027C, strain rpn1, stronger effect = lower value 0.799 and 0.766 | [2] 0.106 | locus YHR079C, strain IRE1, stronger effect = lower value 0.11 | locus YJL092W, strain hpr5, stronger effect = lower value 0.334 and 0.399 | locus YJL095W, strain BCK1, stronger effect = lower value 0.106 | locus YJL115W, strain asf1, stronger effect = lower value 0.85 and 0.877 | locus YJL154C, strain vps35, stronger effect = lower value 0.454 and 0.657 | locus YJL164C, strain tpk1, stronger effect = lower value 0.824 and 0.786 | locus YJL166W, strain qcr8, stronger effect = lower value 0.841 and 0.839 | [3] 0.798 | locus YJR066W, strain TOR1, stronger effect = lower value 0.00283 | locus YKL160W, strain elf1, stronger effect = lower value 0.717 and 0.751 | locus YKR026C, strain gcn3, stronger effect = lower value 0.381 and 0.353 | locus YKR091W, strain srl3, stronger effect = lower value 0.357 and 0.316 | locus YLR113W, strain HOG1, stronger effect = lower value 0.141 | locus YLR221C, strain rsa3, stronger effect = lower value 0.372 and 0.709 | locus YLR258W, strain gsy2, stronger effect = lower value 0.578 and 0.778 | locus YLR342W, strain FKS1, stronger effect = lower value 0.841 and 0.823 | locus YLR357W, strain rsc2, stronger effect = lower value 0.629 | locus YLR370C, strain arc18, stronger effect = lower value 0.44 and 0.485 | locus YMR058W, strain fet3, stronger effect = lower value 0.167 and 0.157 | locus YMR125W, strain sto1, stronger effect = lower value 0.759 and 0.824 | locus YMR129W, stronger effect = lower value 0.507 and 0.306 | locus YMR231W, strain pep5, stronger effect = lower value 0.247 and 0.309 | locus YNL071W, strain lat1, stronger effect = lower value 0.248 and 0.315 | locus YNL183C, strain NPR1, stronger effect = lower value 0.000102 | locus YNL209W, strain ssb2, stronger effect = lower value 0.699 and 0.694 | locus YNL248C, strain rpa49, stronger effect = lower value 0.693 and 0.758 | locus YNR049C, strain mso1, stronger effect = lower value 0.585 and 0.756 | locus YOR070C, strain gyp1, stronger effect = lower value 0.657 and 0.767 | locus YOR083W, strain WHI5, stronger effect = lower value 0.202 and 0.184 | locus YOR106W, strain vam3, stronger effect = lower value 0.688 and 0.741 | locus YOR231W, strain MKK1, stronger effect = lower value 0.0985 | locus YOR265W, strain rbl2, stronger effect = lower value 0.79 and 0.861 | locus YPL051W, strain arl3, stronger effect = lower value 0.622 and 0.599 | locus YPL256C, strain CLN2, stronger effect = lower value 0.118
0.868 (active) and 0.944 (inactive): locus YLL041C, strain sdh2, stronger effect = lower value

CC(=O)c1ccc(-c2ccc(Cl)c(Cl)c2)o1
active: locus YAL013W, strain DEP1, stronger effect = lower value 0.803 | locus YBR229C, strain ROT2, stronger effect = lower value 0.825 | [1] 0.776 | locus YDL101C, strain DUN1, stronger effect = lower value 0.661 | locus YDL134C, strain PPH21, stronger effect = lower value 0.428 | locus YEL061C, strain CIN8, stronger effect = lower value 0.445 | locus YGR078C, strain PAC10, stronger effect = lower value 0.863 | [2] 0.0914 | locus YHR087W, strain rtc3, stronger effect = lower value 0.816 | [3] 0.807 | locus YJR043C, strain POL32, stronger effect = lower value 0.8 | locus YJR075W, strain HOC1, stronger effect = lower value 0.787 | locus YLR039C, strain RIC1, stronger effect = lower value 0.207 | locus YLR085C, strain ARP6, stronger effect = lower value 0.112 | locus YLR262C, strain YPT6, stronger effect = lower value 0.264 | locus YML094W, strain GIM5, stronger effect = lower value 0.633 | locus YMR219W, strain ESC1, stronger effect = lower value 0.877 | locus YMR263W, strain SAP30, stronger effect = lower value 0.629 | locus YNL128W, strain TEP1, stronger effect = lower value 0.82 | locus YNL153C, strain GIM3, stronger effect = lower value 0.838 | locus YNL298W, strain CLA4 (second series), stronger effect = lower value 0.373 | locus YNR030W, strain Alg12, stronger effect = lower value 0.483 | locus YOL006C, strain TOP1, stronger effect = lower value 0.15 | locus YPL055C, strain LGE1, stronger effect = lower value 0.747 | locus YPL241C, strain CIN2, stronger effect = lower value 0.365 | locus YPR135W, strain CTF4, stronger effect = lower value 0.213
inactive: locus YGR229C, strain SMI1, stronger effect = lower value 0.956 | locus YLR058C, strain SHM2 (second series), stronger effect = lower value 0.994 | locus YNL322C, strain KRE1, stronger effect = lower value 0.99
